Measurements reported in PubChem BioAssay AID1159580 (chemical genetic matrix, 2015).
“And” between values parts separate entries of the source, which are not always exact repeats. Identical values can stand only once. The campaign covered roughly 5,500 compounds. About 2,000 (36%) were called active. Roughly 18% stayed inconclusive and do not appear here. No stated cut-off is given here; in the data, active means normalized growth mostly below about 0.91 (no sharp cut-off); inconclusive means no clear call, values can overlap the other calls; inactive means mostly above about 0.92. Some of the results follow.

Test: chemical genetic growth profiling, strain panel (AID 1159580);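 further: tested at 20 µM; growth read once vehicle control cultures reached saturation at 30 °C; 1 = growth at the plate median or of vehicle wells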
Settings: growth OD

Measured: normalized growth

CC(C)NCC(O)c1cc(O)cc(O)c1 (centres undefined)
inactive: S. cerevisiae deletion strains, locus YJR043C, strain POL32, stronger effect = lower value 1.02 | S. cerevisiae deletion strains, locus YJR066W, strain TOR1, stronger effect = lower value 0.916 | S. cerevisiae deletion strains, locus YKL009W, strain mrt4, stronger effect = lower value 0.967 | S. cerevisiae deletion strains, locus YKL068W, stronger effect = lower value 0.989 | S. cerevisiae deletion strains, locus YKL085W, strain MDH1 (second series), stronger effect = lower value 0.979 | S. cerevisiae deletion strains, locus YKL085W, strain MDH1, stronger effect = lower value 0.979 | S. cerevisiae deletion strains, locus YKL160W, strain elf1, stronger effect = lower value 0.983 | S. cerevisiae deletion strains, locus YKL190W, strain CNB1, stronger effect = lower value 0.989 | S. cerevisiae deletion strains, locus YKR001C, strain vps1, stronger effect = lower value 1.02 | S. cerevisiae deletion strains, locus YKR026C, strain gcn3, stronger effect = lower value 1 | S. cerevisiae deletion strains, locus YKR091W, strain srl3, stronger effect = lower value 0.986 | S. cerevisiae deletion strains, locus YLL001W, strain dnm1, stronger effect = lower value 0.951 | S. cerevisiae deletion strains, locus YLL026W, stronger effect = lower value 0.999 | S. cerevisiae deletion strains, locus YLL041C, strain sdh2, stronger effect = lower value 0.99 | S. cerevisiae deletion strains, locus YLR027C, strain aat2, stronger effect = lower value 0.998 | S. cerevisiae deletion strains, locus YLR039C, strain RIC1, stronger effect = lower value 0.995 | S. cerevisiae deletion strains, locus YLR058C, strain SHM2, stronger effect = lower value 0.994 | S. cerevisiae deletion strains, locus YLR102C, strain apc9, stronger effect = lower value 0.994 | S. cerevisiae deletion strains, locus YLR113W, strain HOG1, stronger effect = lower value 0.972 | S. cerevisiae deletion strains, locus YLR221C, strain rsa3, stronger effect = lower value 0.983 | S. cerevisiae deletion strains, locus YLR258W, strain gsy2, stronger effect = lower value 0.993 | S. cerevisiae deletion strains, locus YLR262C, strain YPT6 (second series), stronger effect = lower value 0.972 | S. cerevisiae deletion strains, locus YLR262C, strain YPT6, stronger effect = lower value 0.98 | S. cerevisiae deletion strains, locus YLR268W, strain sec22, stronger effect = lower value 1.01 | S. cerevisiae deletion strains, locus YLR320W, strain mms22, stronger effect = lower value 0.984 | S. cerevisiae deletion strains, locus YLR330W, strain CHS5, stronger effect = lower value 0.998 | S. cerevisiae deletion strains, locus YLR342W, strain FKS1 (second series), stronger effect = lower value 1.01 | S. cerevisiae deletion strains, locus YLR342W, strain FKS1, stronger effect = lower value 0.987 | S. cerevisiae deletion strains, locus YLR357W, strain rsc2, stronger effect = lower value 0.974 | S. cerevisiae deletion strains, locus YLR370C, strain arc18, stronger effect = lower value 0.975 | S. cerevisiae deletion strains, locus YLR371W, strain rom2, stronger effect = lower value 1 | S. cerevisiae deletion strains, locus YLR384C, strain iki3, stronger effect = lower value 0.993 | S. cerevisiae deletion strains, locus YLR418C, strain cdc73, stronger effect = lower value 0.984 | S. cerevisiae deletion strains, locus YML016C, strain PPZ1, stronger effect = lower value 1.01 | S. cerevisiae deletion strains, locus YML032C, strain rad52, stronger effect = lower value 1.01 | S. cerevisiae deletion strains, locus YML120C, strain ndi1, stronger effect = lower value 0.965 | S. cerevisiae deletion strains, locus YML124C, strain tub3, stronger effect = lower value 1 | S. cerevisiae deletion strains, locus YMR058W, strain fet3, stronger effect = lower value 0.996 | S. cerevisiae deletion strains, locus YMR078C, strain ctf18, stronger effect = lower value 0.988 | S. cerevisiae deletion strains, locus YMR125W, strain sto1, stronger effect = lower value 0.971 | S. cerevisiae deletion strains, locus YMR129W, stronger effect = lower value 0.992 | S. cerevisiae deletion strains, locus YMR205C, strain PFK2, stronger effect = lower value 0.955 | S. cerevisiae deletion strains, locus YMR223W, strain ubp8, stronger effect = lower value 0.975 | S. cerevisiae deletion strains, locus YMR231W, strain pep5, stronger effect = lower value 0.998 | S. cerevisiae deletion strains, locus YMR307W, strain GAS1, stronger effect = lower value 1.04 | S. cerevisiae deletion strains, locus YNL067W, strain RPL9B, stronger effect = lower value 0.995 | S. cerevisiae deletion strains, locus YNL071W, strain lat1, stronger effect = lower value 0.98 | S. cerevisiae deletion strains, locus YNL128W, strain TEP1, stronger effect = lower value 0.967 and 0.965 | S. cerevisiae deletion strains, locus YNL153C, strain GIM3, stronger effect = lower value 1.01 | S. cerevisiae deletion strains, locus YNL175C, strain NOP13, stronger effect = lower value 1 | S. cerevisiae deletion strains, locus YNL183C, strain NPR1, stronger effect = lower value 0.924 | S. cerevisiae deletion strains, locus YNL197C, strain WHI3, stronger effect = lower value 1.01 | S. cerevisiae deletion strains, locus YNL209W, strain ssb2, stronger effect = lower value 0.988 | S. cerevisiae deletion strains, locus YNL224C, strain SQS1, stronger effect = lower value 0.997 | S. cerevisiae deletion strains, locus YNL233W, strain BNI4, stronger effect = lower value 0.997 | S. cerevisiae deletion strains, locus YNL248C, strain rpa49, stronger effect = lower value 0.985 | S. cerevisiae deletion strains, locus YNL250W, strain rad50, stronger effect = lower value 0.979 | S. cerevisiae deletion strains, locus YNL271C, strain bni1, stronger effect = lower value 0.98 | S. cerevisiae deletion strains, locus YNL298W, strain CLA4, stronger effect = lower value 0.975 | S. cerevisiae deletion strains, locus YNL307C, strain MCK1, stronger effect = lower value 0.995 | S. cerevisiae deletion strains, locus YNL322C, strain KRE1 (second series), stronger effect = lower value 0.986 | S. cerevisiae deletion strains, locus YNR049C, strain mso1, stronger effect = lower value 0.993 | S. cerevisiae deletion strains, locus YNR052C, strain pop2, stronger effect = lower value 0.987 | S. cerevisiae deletion strains, locus YOL012C, strain htz1 0.863 | S. cerevisiae deletion strains, locus YOL147C, strain pex11, stronger effect = lower value 0.992 | S. cerevisiae deletion strains, locus YOR001W, strain rrp6, stronger effect = lower value 0.994 | S. cerevisiae deletion strains, locus YOR061W, strain CKA2, stronger effect = lower value 1 | S. cerevisiae deletion strains, locus YOR069W, strain VPS5, stronger effect = lower value 0.996 | S. cerevisiae deletion strains, locus YOR070C, strain gyp1, stronger effect = lower value 0.993 | S. cerevisiae deletion strains, locus YOR080W, strain dia2, stronger effect = lower value 1 | S. cerevisiae deletion strains, locus YOR083W, strain WHI5 (second series), stronger effect = lower value 1 | S. cerevisiae deletion strains, locus YOR083W, strain WHI5, stronger effect = lower value 0.96 | S. cerevisiae deletion strains, locus YOR106W, strain vam3, stronger effect = lower value 0.976 | S. cerevisiae deletion strains, locus YOR136W, strain idh2, stronger effect = lower value 0.997 | S. cerevisiae deletion strains, locus YOR144C, strain elg1, stronger effect = lower value 1.01 | S. cerevisiae deletion strains, locus YOR184W, strain ser1, stronger effect = lower value 0.991 | S. cerevisiae deletion strains, locus YOR231W, strain MKK1, stronger effect = lower value 0.97 | S. cerevisiae deletion strains, locus YOR265W, strain rbl2, stronger effect = lower value 0.994 | S. cerevisiae deletion strains, locus YOR270C, strain vph1, stronger effect = lower value 0.98 | S. cerevisiae deletion strains, locus YOR290C, strain snf2, stronger effect = lower value 0.929 | S. cerevisiae deletion strains, locus YOR316C, strain cot1, stronger effect = lower value 0.993 | S. cerevisiae deletion strains, locus YPL051W, strain arl3, stronger effect = lower value 0.989 | S. cerevisiae deletion strains, locus YPL055C, strain LGE1, stronger effect = lower value 1.02 | S. cerevisiae deletion strains, locus YPL078C, strain atp4, stronger effect = lower value 0.967 | S. cerevisiae deletion strains, locus YPL106C, strain sse1, stronger effect = lower value 0.978 | S. cerevisiae deletion strains, locus YPL240C, strain hsp82, stronger effect = lower value 0.984 | S. cerevisiae deletion strains, locus YPL241C, strain CIN2, stronger effect = lower value 0.996 | S. cerevisiae deletion strains, locus YPL256C, strain CLN2, stronger effect = lower value 0.953 | S. cerevisiae deletion strains, locus YPR119W, strain clb2, stronger effect = lower value 0.984 | S. cerevisiae deletion strains, locus YPR141C, strain kar3, stronger effect = lower value 0.976 | S. cerevisiae deletion strains, locus YPR163C, strain tif3, stronger effect = lower value 0.991 | S. cerevisiae deletion strains, locus YPR167C, strain met16, stronger effect = lower value 0.991 | S. cerevisiae deletion strains, strain wtn01, stronger effect = lower value 0.998 | S. cerevisiae strains, strain wild type, stronger effect = lower value 1.01
